Compound activity: PubChem, National Center for Advancing Translational Sciences (NCATS)
Most compounds without a hit are left out; they make up all but 19% or so of the library.
HT1080NT lethal: qHTS for induction of synthetic lethality in tumor cells producing 2HG: qHTS for the HT-1080-NT fibrosarcoma cell line; HT-1080-NT fibrosarcoma viability, CellTiter-Glo ATP luminescence, 48 h; Potency, µM (series often up to 46.1 µM), inactives show at the highest dose activity, negative = less viability, hits mostly cytotoxic; hit rate 1.6% among 360,000; AID 686970, 2013;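 further: NT is the 2HG producing partner of a matched IDH1 knockdown line; 0% = DMSO-treated cells and -100% = media-only wells without cells; nearly all actives have a fitted effect of over 55% in size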
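Luminescent CellTiter-Glo readout after 48 hours of compound exposure at 37 degrees C defined viability of HT-1080-NT cells. Activity was normalized to DMSO wells and cell-free media wells; concentration-response curves were fitted and assigned curve classes.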
KB-3-1 tox: qHTS assay for MDR1-selective chemotherapeutics: Primary screen using the parental adenocarcinoma cell KB-3-1. Potency, µM (series often up to 46.1 µM), usual class: cytotoxic. hit rate 1.4% among 400,000. KB-3-1 viability, CellTiter-Glo ATP luminescence, 72 h. AID 1347075, 2019; further: nearly all actives have a fitted effect of over 60% in size
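Viability of parental KB-3-1 cells, measured by CellTiter-Glo luminescence, followed a 72 h incubation at 37 °C with pinned compounds in phenol-red-free DMEM containing 10% FBS.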
DT40 TDP1 no CPT: qHTS for Inhibitors of human tyrosyl-DNA phosphodiesterase 1 (TDP1): qHTS in cells in absence of CPT; DT40 Tdp1-/- hTDP1 cells, no CPT, ATP luminescence, 48 h; Potency, µM (top dose mostly 46.2 µM), for inactives: top-dose activity change, negative = growth inhibition, usual class: inhibitors; hit rate 15% among 420,000; further: nearly all actives have a fitted effect of over 55% in size
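Growth of hTDP1-complemented DT40 Tdp1-knockout cells is measured by ATP luminescence after at least 48 hr compound exposure at 37 °C, with DMSO substituting for the 20 nM CPT used in the parallel screen.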
KB-V1 cytotox: qHTS assay for MDR1-selective chemotherapeutics: Primary screen using the drug-selected MDR subline cells KB-V1. hit rate 3.4% among 400,000. Potency, µM (highest dose often 46.1 µM), hits mostly cytotoxic. AID 1347076, 2019. KB-V1 MDR cells viability, CellTiter-Glo, 72 h; further: nearly all actives have a fitted effect of over 60% in size
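KB-V1, DMEM (no phenol red) + 10% FBS; cpd pin-transferred, titration series; 72 h, 37 degrees C; CellTiter-Glo, luminescence. Data normalized, curve-fit.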
HT1080 IDH1KD tx: qHTS for induction of synthetic lethality in tumor cells producing 2HG: qHTS for the HT-1080-IDH1KD cell line; HT-1080 IDH1 knockdown viability, ATP luminescence, 48 h; Potency, µM (top dose mostly 46.1 µM), for inactives: at the top dose activity, negative = toxicity, most hits filed as cytotoxic; hit rate 2% among 360,000;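 further: 0% = DMSO wells and -100% = cell-free medium wells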
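Assay cells: HT-1080 with IDH1 knockdown, 750 per well, RPMI/5% FBS. Exposure: 48 h at 37 °C following 2 h pre-incubation. Read: CellTiter-Glo luminescence; fitted concentration-response, curve class assigned.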
DT40 TDP1 CPT: qHTS for Inhibitors of human tyrosyl-DNA phosphodiesterase 1 (TDP1): qHTS in cells in presence of CPT; chicken DT40 Tdp1-/-;hTDP1 cells + 20 nM CPT, ATP luminescence, 48 h; Potency, µM (titrated, usually from 46.2 µM), without a hit: at the highest dose activity change, negative = growth inhibition, most hits filed as inhibitors; hit rate 12% among 420,000; AID 686979, 2013; further: nearly all actives have a fitted effect of over 55% in size
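Cell growth measured by CellTiter-Glo luminescence after a minimum 48 h, 37 C compound exposure with 20 nM CPT in Tdp1-knockout DT40 cells stably expressing hTDP1, seeded 400/well; qHTS titration format.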
Starred values were filed as active, the others as inactive; i = inactive; ? = inconclusive; . = no result shown. The call rests on the fitted dose curve; in most records, active means well fitted curve in the direction sought with a large enough effect; inconclusive means small, poorly fitted or top-dose-only effect, or another doubt; inactive means no such curve, though single readings can be large; an effect the other way counts as inactive or inconclusive. Unless noted, on the % scale 0 is the no-effect control and ±100 the full control effect; potency means the concentration at half of the fitted maximal effect.

SMILES	HT1080NT lethal	KB-3-1 tox	DT40 TDP1 no CPT	KB-V1 cytotox	HT1080 IDH1KD tx	DT40 TDP1 CPT
Cc1ccc(C(=O)N2CCC(N3CCC(C(=O)N4CCOCC4)CC3)CC2)cc1C	8.2%	.	-4.0%	.	13.2%	17.1%
CCOc1cc(C#N)c(NC(=O)c2cccc(S(=O)(=O)N3CCOCC3)c2)cc1OCC	.	i	?	i	.	-2.6%
COC(=O)C1=C(C)N(c2ccc(OC)cc2)C(C)=C(C(=O)OC)C1c1ccc(OC)cc1	-1.5%	i	16.4µM*	i	-16.0%	8.2µM*
CC(=O)c1cccc(S(=O)(=O)N2CCC(C(=O)O)CC2)c1	10.6%	i	12.1%	i	7.5%	2.6%
CCCc1c(C(=O)N/N=C(\C)c2cccnc2)nnn1-c1nonc1N	-0.8%	i	6.9%	i	-0.7%	-4.0%
O=C(NCCn1cc(SCC(=O)N2CCOCC2)c2ccccc21)c1c(F)cccc1F	0.3%	i	?	i	5.1%	?
CCOc1ccc(/C=N/NC(=O)Cc2ccccc2)cc1CN1CC2CC(C1)c1cccc(=O)n1C2 (stereo unspecified)	-28.6%	i	20.6µM*	i	?	?
O=C(NNC(=O)c1ccco1)c1ccc(NS(=O)(=O)c2cccs2)cc1	12.0%	i	-13.8%	?	6.1%	-10.9%
COC(=O)c1cc2c(C)c(C)c3ccccn3c-2c1C(=O)OC	12.4%	i	?	?	7.9%	25.9µM*
CC1CCCN(c2nc3c(c(=O)n(C)c(=O)n3C)n2CCSc2nc3ccccc3s2)C1 (stereo unspecified)	-3.6%	?	18.4µM*	10.3µM*	-10.2%	16.4µM*
COc1ccc(S(=O)(=O)Nc2ccccc2OC)cc1C	3.8%	i	-25.2%	?	7.9%	-6.0%
O=C(Nc1ccccc1)c1cc(C2CCCCN2S(=O)(=O)c2cccs2)on1 (stereo unspecified)	-16.9%	i	?	i	-22.9%	-27.1%
CN1CC=C2C(C#N)=C(N)C(C#N)(C#N)C(c3cccc(Cl)c3Cl)C2C1 (stereo unspecified)	-2.3%	i	?	20.6µM*	-8.5%	23.1µM*
Cc1ccc(C)c(NC(=O)C(=O)NCCc2csc3nc(-c4ccccc4C)nn23)c1	.	?	18.4µM*	?	.	?
Cc1ccccc1CN(C)C(=O)COC(=O)CSc1ccc([N+](=O)[O-])cc1	-0.6%	i	-8.6%	i	0.6%	6.5%
COc1ccccc1CCC(=O)N1CCN(S(=O)(=O)c2cc(C(F)(F)F)ccc2Cl)CC1	-1.8%	i	?	i	4.0%	?
Cc1cc(O)cc(C)c1Cl	?	i	-12.4%	i	3.2%	1.0%
Cc1ccc(C)c(NC(=O)CN(CCc2ccccc2)S(=O)(=O)c2ccccc2)c1	.	i	?	i	.	?
Cc1cccc(Cc2cccc(C)c2O)c1O	-16.0%	i	?	i	-15.3%	4.5%
CC(=O)N1CCc2c(sc(NC(=O)c3ccc4c(c3)OCCO4)c2C#N)C1	18.4µM*	?	3.66µM*	?	11.6µM*	4.11µM*
CCCCn1nc(C(=O)N(C)CC(=O)Nc2ccc(F)c(F)c2F)ccc1=O	9.9%	i	0.2%	14.6µM*	-7.1%	-0.8%
